This is one part of a sample in which hits are shown more often than they occur.
ERK EGF block: qHTS Assay for Inhibitors of the ERK Signaling Pathway using a Homogeneous Screening Assay; Stimulation with EGF; HEK293-V1b, EGF-stimulated phospho-ERK AlphaScreen; Potency, µM (highest dose often 11.5 µM), for the others: at the top dose activity change, negative = inhibition, hits mostly inhibitors; 130,000 compounds, 0.41% hits; AID 1454, 2008; active = well fitted inhibition curve with a large enough effect;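 note: plate controls were stimulated vehicle wells for no effect and unstimulated vehicle basal for full effect; nearly all actives have a fitted effect of over 55% in size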
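Phospho-ERK1/2 measured by AlphaScreen (SureFire) after 5 min 25 nM EGF stimulation of V1b-expressing HEK293 cells preincubated 30 min at 37C with titrated compounds; data scaled to DMSO and EGF controls, Hill-fitted AC50.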
* = called active by the depositor; ! = a repeat was not active; [ ] = dose if it differs, or a comment. Potency is the fitted concentration of half-maximal effect.

What do the screens show for `Clc1ccc(/C=N/N2CCN(Cc3ccccc3Cl)CC2)cc1`?
ERK EGF block: -4.2%

How did Cc1cccc(Nc2nc(NCc3ccco3)c3ccccc3n2)c1 do in these assays?
ERK EGF block: 28.2µM*

Results for CC1=CC(=Nc2c(C)n(C)n(-c3ccccc3)c2=O)C=C(C)C1=O ?
ERK EGF block: 0.6%

Results for COC(=O)[C@H](Cc1ccccc1)NC(=O)O[C@@H]1C(=O)c2cc(OC)ccc2O[C@H]1c1cccc(OC)c1 ?
ERK EGF block: 9.1%

How did Cc1cccc(NC2=C/C(=N/S(=O)(=O)c3cccs3)c3ccccc3C2=O)c1 do in these assays?
ERK EGF block: 8.1%

What do the screens show for `CN(C(=O)COC(=O)CNC(=O)c1ccccc1Cl)c1ccccc1`?
ERK EGF block: -8.2%

What do the screens show for `C[C@]12C[C@H](O)C3[C@@H](CCC4=CC(=O)CC[C@@]43C)[C@@H]1CC[C@@H]2C(=O)CO` (stereo not given in full)?
ERK EGF block: 9.7%

Results for COc1ccc(CCN(C)CCCN2CCc3cc(OC)c(OC)cc3CC2=O)cc1OC ?
ERK EGF block: -4.2%

Results for CCN(CC)c1ccc(/C=N/N=C(c2ccccc2)c2ccccc2)c(O)c1 ?
ERK EGF block: 3.1%

How did CN(C)c1ccc(/C=C/c2cccc[n+]2[O-])cc1 do in these assays?
ERK EGF block: 2.8%[57.5 µM]

Results for CN(C)CCOC(c1ccccc1)c1ccccc1 ?
ERK EGF block: 14.1µM*!

Results for COc1ccc(CCNc2ncnc3cc(OC)c(OC)cc23)cc1OC ?
ERK EGF block: 28.2µM*

Results for CN(C)c1nc2c(Br)c(Br)c(Br)c(Br)c2[nH]1 ?
ERK EGF block: 27.1%

What do the screens show for `O=C1C(Cl)=C(NCCN2CCCCC2)C(=O)c2ccccc21`?
ERK EGF block: 5.3%

What do the screens show for `O=S(c1ccccc1)c1ccc2nnnn2n1` (stereo not given)?
ERK EGF block: -12.5%

What do the screens show for `O=C1/C(=N\S(=O)(=O)c2cccs2)C([n+]2ccccc2)=C([O-])c2ccccc21`?
ERK EGF block: 7.7%[57.5 µM]

Results for N#Cc1ccc(NC(=O)Nc2cccc(C#N)c2)cc1 ?
ERK EGF block: -2.8%[57.5 µM]

How did COC(=O)/C=C\c1cc(O)ccc1O do in these assays?
ERK EGF block: -6.5%

How did N#Cc1cccc(NC(=O)N2CC[C@@]3(CCCN(C(=O)c4cnccn4)C3)C2)c1 do in these assays?
ERK EGF block: -16.3%

Results for CCOC(=O)CC(CC(C)=O)C(=O)OCC (stereo not given) ?
ERK EGF block: -8.9%

How did CCNC(=O)[C@H]1O[C@@H](n2cnc3c(N)nc(NCCc4ccc(CCC(=O)O)cc4)nc32)[C@H](O)[C@H]1O do in these assays?
ERK EGF block: -10.9%

How did COc1ccc(CCNc2ncnc3c2[nH]c2cc(OC)c(OC)cc23)cc1OC do in these assays?
ERK EGF block: -12.9%[57.5 µM]

What do the screens show for `COC1=C(Nc2ccc(OC)cc2)C(=O)c2ccccc2C1=O`?
ERK EGF block: 12.6µM*

Results for COc1cccc(-n2c(SCC(=O)N3CCCCC3)nc3c([nH]c4ccccc43)c2=O)c1 ?
ERK EGF block: -7.1%[57.5 µM]

Results for C=CC(C1=CC(=O)C(OC)=C(OC)C1=O)c1ccccc1 (stereo not given) ?
ERK EGF block: 34.9%

What do the screens show for `COc1cc2[nH]c(=S)nc(NCc3cccs3)c2cc1OC`?
ERK EGF block: -9.1%

What do the screens show for `COc1cccc2[nH]c3c(N4CCC5(CC4)OCCO5)ncnc3c12`?
ERK EGF block: -4.7%[57.5 µM]

Results for CN1Cc2c(C(=O)OC(C)(C)C)ncn2-c2ccsc2C1=O ?
ERK EGF block: -12.4%

What do the screens show for `COC(=O)C1=COC(O[C@H]2OC(CO)[C@H](O)C(O)C2O)[C@H]2C1C(=O)C[C@@H]2C` (stereo not given in full)?
ERK EGF block: -7.2%

How did Cc1ccc(-c2nc(NCc3ccco3)c3ccccc3n2)cc1 do in these assays?
ERK EGF block: -4.9%

How did COc1ccccc1NC1=C(N2CCCCC2)C(=O)c2ccccc2C1=O do in these assays?
ERK EGF block: 25.1µM*

How did COc1ccc2cc(S(=O)(=O)N3CCCCCC3)ccc2c1 do in these assays?
ERK EGF block: -15.5%

What do the screens show for `Cc1noc(C)c1C(=O)N1CCC[C@@]2(CCN(Cc3cc(C(F)(F)F)cc(C(F)(F)F)c3)C2)C1`?
ERK EGF block: 3.7%

Results for COc1ccc2c(c1)C(=O)[C@H](OC(=O)Nc1cc(OC)c(OC)c(OC)c1)[C@@H](c1ccc(OC)c(Br)c1)O2 ?
ERK EGF block: 3.1%

What do the screens show for `CC(C)c1cccc2cc3c(nc12)-c1cccc(=O)n1C3`?
ERK EGF block: 3.3%

What do the screens show for `O=C1c2ccccc2C(=O)c2c(NCCCN(CCO)CCO)cccc21`?
ERK EGF block: 28.2µM*

Results for COc1cccc(OC)c1C(=O)NC1C(=O)N2C1SC(C)(C)C2C(=O)O (stereo not given) ?
ERK EGF block: 18.3%

What do the screens show for `CN(C)CCOC(c1ccccc1)c1ccccc1` (tested in a mixture with another compound)?
ERK EGF block: 14.4%[57.5 µM]

What do the screens show for `CC1(C)C(=O)NC2=C1C(=O)C(=O)c1ccccc12`?
ERK EGF block: -5.4%

What do the screens show for `COc1cc2ncnc(NCc3cccs3)c2cc1OC`?
ERK EGF block: 2.51µM*

Results for CCC(C)C1=CC(=Nc2c(C)n(C)n(-c3ccccc3)c2=O)C=C(C(C)CC)C1=O (stereo not given) ?
ERK EGF block: 15.8µM*

What do the screens show for `CC/C=C\C/C=C\C/C=C\C/C=C\C/C=C\C/C=C\CCC(N)=O`?
ERK EGF block: -14.4%

Results for COc1ccc(Nc2ccc(S(=O)(=O)N3CCCCCC3)cc2[N+](=O)[O-])cc1 ?
ERK EGF block: 20µM*

Results for O=C(c1cnccn1)N1CCC2(CC1)CCN(c1cccc(-c3ccccc3)c1)CC2 ?
ERK EGF block: 1.7%

How did CC(=O)Nc1ccc(Nc2ncnc3ccccc23)cc1 do in these assays?
ERK EGF block: -3.4%[57.5 µM]

How did COc1ccccc1-c1cn[nH]c1-c1ccc(OCc2ccc([N+](=O)[O-])cc2)cc1O do in these assays?
ERK EGF block: 8.0%[57.5 µM]

How did Oc1ccc(/C=N/n2cnn(Cc3ccccc3Cl)c2=S)c(O)c1 do in these assays?
ERK EGF block: -7.7%

How did COc1cccc([C@@H]2Oc3ccc(Br)cc3C(=O)[C@H]2OC(=O)N[C@H]2CCCc3ccccc32)c1 do in these assays?
ERK EGF block: 4.5%

How did Cc1ccc(/C=N/N2CCN(c3ccccc3)CC2)cc1 do in these assays?
ERK EGF block: -0.2%

How did Nc1nc2c(ncn2C2OC(COC(=O)c3ccccc3)C(OC(=O)c3ccccc3)C2OC(=O)c2ccccc2)c(=O)[nH]1 (stereo not given) do in these assays?
ERK EGF block: 7.4%

Results for C[C@@]1(O)CCOC(=O)C1 ?
ERK EGF block: -3.3%[25.7 µM]

Results for Cc1ccc(NC2=C/C(=N\S(=O)(=O)c3cccs3)c3ccccc3C2=O)c(C)c1 ?
ERK EGF block: 12.6µM*

Results for COc1cc(C(=O)N2CCN(c3ccccc3OC)CC2)c([N+](=O)[O-])cc1OC ?
ERK EGF block: -2.5%

Compound activity (PubChem BioAssay)
